Screening data: PubChem, several laboratories
CYP2C9 act = human CYP2C9 activators, primary screen, biochemical, luminescence. Cytochrome P450 2C9 (Homo sapiens), P11712. recombinant CYP2C9, luciferin-H conversion; active compounds read high; factor 1 = untreated enzyme, 0 = blocked. activation factor at 5 µM. actives 1.4% (n = 96,000). AID 1024, 2008;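 active = activation factor of 2 or more for CYP2C9 at a 5 µM dose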
Target sequence (P11712 whole entry, looked up): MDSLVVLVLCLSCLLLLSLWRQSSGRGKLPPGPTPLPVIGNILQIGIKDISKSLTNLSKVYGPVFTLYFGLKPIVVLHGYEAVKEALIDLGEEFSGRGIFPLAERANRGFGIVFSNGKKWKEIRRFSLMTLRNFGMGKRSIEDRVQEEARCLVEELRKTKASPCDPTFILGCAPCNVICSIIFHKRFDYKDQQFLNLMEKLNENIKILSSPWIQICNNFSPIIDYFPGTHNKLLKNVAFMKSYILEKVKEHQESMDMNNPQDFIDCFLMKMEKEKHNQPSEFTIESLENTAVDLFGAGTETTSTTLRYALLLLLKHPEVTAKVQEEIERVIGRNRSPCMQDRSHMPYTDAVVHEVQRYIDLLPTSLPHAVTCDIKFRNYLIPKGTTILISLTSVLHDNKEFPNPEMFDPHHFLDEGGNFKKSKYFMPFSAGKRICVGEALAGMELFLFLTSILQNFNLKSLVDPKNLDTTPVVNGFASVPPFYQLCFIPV
CYP2C19 activ = human CYP2C19 activators, primary screen, biochemical, luminescence | activation factor at 5 µM | recombinant CYP2C19, luciferin-H EGE luminescence; active compounds read high; 0 = fully inhibited enzyme, 1 = untreated enzyme | AID 1025, 2008 | 96,000 tested, under 10 active;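 active = activation factor of at least 2 at 5 µM in the primary screen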
CYP2C9 inhib = blockers of cytochrome P450 2C9 activity – biochemical, luminescence, ADME assay, primary screen | AID 777, 2007 | inhibition, % at 5 µM | CYP2C9 Supersomes, luciferin-H conversion | P11712 | actives 20% (n = 96,000);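 active = blocking of liver enzyme CYP2C9 beyond about 50% at 5 µM, limit read from the data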
F-actin modifier = modifiers of F-actin cytoskeleton organization, primary screen, imaging, HUVEC, phalloidin staining, high-content imaging | HUVEC TNFa F-actin phalloidin imaging | inhibition, % at 2 µM | actives 0.18% (n = 91,000) | AID 836, 2007;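 active = inhibition above the batch mean plus 3 SD and confirmed as a hit by visual image inspection, cut at about 30% in these data, passing the limit was not always enough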
E-sel TNF inh = E-selectin induction blockers in HUVEC – imaging, immunofluorescence, high content, primary screen; HUVEC TNFa-induced E-selectin immunofluorescence; inhibition, % at 2 µM; actives 0.71% (n = 120,000); AID 1246, 2008;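 active = inhibition above the batch mean plus 3 SD, and confirmed as a hit on visual image review, cut at about 43% in these data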
CYP2C19 inh = blockers of cytochrome P450 2C19 activity – biochemical, luminescence, ADME assay, primary screen. P33261. CYP2C19 Supersomes, luciferin-H EGE luminescence, 30 min. inhibition, % at 5 µM. actives 21% (n = 96,000). AID 778, 2007;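 active = CYP2C19 inhibition above a set limit at 5 µM in the primary screen, cut at about 50% in these data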
Large screens that a line does not name were inactive. Most compounds without a hit are left out; they make up all but 22% or so of the library.

COC(=O)c1sc(N)c(C(=O)OC)c1COC(=O)c1c(C)noc1C	CYP2C9 inhib 97, CYP2C19 inh 96
COc1ccc(NC(=O)CN2CCC(C)CC2)c([N+](=O)[O-])c1	CYP2C9 inhib 54, CYP2C19 inh 65
CCn1c(SCC(=O)n2c(C)c(C)c3ccccc32)nnc1-c1ccco1	CYP2C19 inh 86.8
CNC(=S)N(Cc1ccc(OC)cc1)Cc1cc2ccc(C)cc2[nH]c1=O	none (no result: CYP2C9 act, CYP2C19 activ, CYP2C9 inhib, F-actin modifier, CYP2C19 inh)
COC(=O)c1c(C(=O)OC)c2cc(C)ccn2c1Cl	CYP2C9 inhib 54
C=CCc1cccc2cc(C(=O)NCCOC)c(=O)oc12	none (no result: CYP2C9 act, CYP2C19 activ, CYP2C9 inhib, F-actin modifier, CYP2C19 inh)
Cc1cc(NC(=O)CSc2nc3ccccc3c(=O)n2-c2ccccc2)no1	none
Cc1cc(C)c2cc(CN(Cc3ccco3)C(=O)NCc3ccccc3)c(=O)[nH]c2c1	CYP2C9 inhib 55 (no result: F-actin modifier)
COc1ccc(C2N(C(=O)N3CCOCC3)CCN2S(=O)(=O)c2ccc(C)cc2)cc1 (stereo not given)	none
COCCn1c(COc2ccc(C)cc2)nc2ccccc21	CYP2C19 inh 65 (no result: E-sel TNF inh)
CN(Cc1n[nH]c(=S)n1C)S(=O)(=O)c1ccccc1	none
Nc1nonc1-c1nc2ccccc2n1Cc1ccc(Cl)cc1	CYP2C9 inhib 53, CYP2C19 inh 75 (no result: F-actin modifier, E-sel TNF inh)
COc1ccc2[nH]c(=O)c(C(c3nnnn3C(C)(C)C)N(Cc3ccco3)CC3CCCO3)cc2c1 (stereo not given)	none (no result: E-sel TNF inh)
CNC(=S)NCCc1ccc(OC)c(OC)c1	CYP2C19 inh 56
COc1ccc(OCC(O)CNC(=O)/C=C/c2cccc([N+](=O)[O-])c2)cc1 (stereo not given)	none (no result: CYP2C9 act, CYP2C19 activ, CYP2C9 inhib, F-actin modifier, CYP2C19 inh)
N/C(=N\c1nc(CSc2ccc(Cl)cc2)cc(=O)[nH]1)Nc1cccc2ccccc12	E-sel TNF inh 70
COc1ccccc1CNC(=O)CCCN1C(=O)COc2ccc(C)cc21	CYP2C19 inh 61.9
Cn1c(C(=O)O)c(CC(=O)Nc2ccc3c(c2)OCCO3)c2ccccc21	CYP2C9 inhib 65, CYP2C19 inh 59
CO/N=C/NC(=O)c1c(OC)ccnc1Oc1ccc(F)cc1	none
CC(C)CC(c1nnnn1C(C)C)N1CCN(c2ccccc2)CC1 (stereo not given)	CYP2C9 inhib 68
CCOC(=O)N1CCN(C(=O)c2ccc(CN(c3ccccc3)S(C)(=O)=O)cc2)CC1	CYP2C9 inhib 54 (no result: E-sel TNF inh)
Cc1ccc(C)c(N2CCN(C(=O)C3CCN(c4nc(C)cc(C)n4)CC3)CC2)c1	none
N#C/C(=C(/O)COC(=O)Cc1c[nH]c2ccccc12)c1nc2ccccc2[nH]1	CYP2C9 inhib 82
CCOC(=O)N1CCN(C(=O)CN(C2CCCCC2)S(=O)(=O)c2ccc(Cl)cc2)CC1	none
Cc1c(-c2ccco2)[n+](=O)c2c(n1[O-])CCCCC2	none (no result: E-sel TNF inh)
O=C(NCCOC(=O)c1cccs1)c1cccnc1	CYP2C19 inh 60.8
CC(C)C(O)(C#CCN1CCCCC1)C(C)C	none (no result: CYP2C9 act, CYP2C19 activ, CYP2C9 inhib, F-actin modifier, CYP2C19 inh)
CCC(C)n1c(SCC(=O)/C(C#N)=C(\C)N)nc2ccccc2c1=O (stereo not given)	none (no result: CYP2C9 act, CYP2C19 activ, CYP2C9 inhib, F-actin modifier, CYP2C19 inh)
Cc1ccc(S(=O)(=O)N2CCCC2C(=O)OCc2nc3ccccc3s2)cc1 (stereo not given)	none
CCCc1cc(=O)[nH]c(SCc2ccc(Cl)cc2)n1	CYP2C9 inhib 72, CYP2C19 inh 86
O=C1c2ccccc2NC(c2ccccc2)N1NS(=O)(=O)c1ccccc1 (stereo not given)	none (no result: CYP2C9 act, CYP2C19 activ, CYP2C9 inhib, F-actin modifier, CYP2C19 inh)
COCCn1c(C)cc(C(=O)CSc2nncn2-c2ccccc2)c1C	CYP2C19 inh 57
Cc1cc(C(=O)CNCc2ccco2)c(C)n1-c1ccc(F)cc1	CYP2C19 inh 51
CCOC(=O)c1cccc(COC(=O)c2cccc(-c3nnc(-c4ccccc4)o3)c2)c1	none (no result: CYP2C9 act, CYP2C19 activ, CYP2C9 inhib, F-actin modifier, CYP2C19 inh)
COc1ccc(S(=O)(=O)N2CCC(C(=O)NCc3cccc(OC)c3)CC2)cc1	none (no result: E-sel TNF inh)
Cc1cccc(C)c1NC(=S)NNc1ncc(C(F)(F)F)cc1Cl	CYP2C19 inh 75.1 (no result: E-sel TNF inh)
CC(C)(C)NC(=O)c1cccc2c1OC(C)(C)C2	none (no result: CYP2C9 act, CYP2C19 activ, CYP2C9 inhib, F-actin modifier, CYP2C19 inh)
CCOC(=O)c1csc(NC(=O)c2ccc(S(=O)(=O)N(CC)CC)cc2)n1	none (no result: CYP2C9 act, CYP2C19 activ, CYP2C9 inhib, CYP2C19 inh)
Cc1ccc(N=CC2=C(O)CC(c3ccc(Cl)cc3)CC2=O)cc1 (stereo not given)	none (no result: CYP2C9 act, CYP2C19 activ, CYP2C9 inhib, F-actin modifier, CYP2C19 inh)
COc1ccc(N2CCN(C(c3nnnn3CCc3ccccc3)C(C)C)CC2)cc1 (stereo not given)	none
C[N+]1(CCOc2ccc([N+](=O)[O-])cc2)CCOCC1	none
O=C1CC(C(=O)N(CC2CCCO2)C(C(=O)NC2CCCCC2)c2ccncc2)CS1 (stereo not given)	none (no result: CYP2C9 act, CYP2C19 activ, CYP2C9 inhib, E-sel TNF inh, CYP2C19 inh)
